# Screens (PubChem BioAssay)
# hgDAF-12 ag = H. glycines DAF-12 receptor agonists, primary screen, cell-based, luminescence, HEK293, GAL4 fusion, UAS-luciferase; Nuclear hormone receptor DAF-12 (Heterodera glycines), GAL4 fusion; HEK293 GAL4-hgDAF12 UAS-luciferase reporter, agonist luminescence; normalized to butyrate control; activation, % at 6.8 µM; 1.8% of 370,000 active; AID 687014, 2013;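 active means activation above a cutoff set at the mean of all screened compounds plus 3 SD, cut at about 10% in these data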;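 further: 0% = DMSO wells and 100% = sodium butyrate wells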
# DAX1 inh-1 = DAX1 (NR0B1) inhibitors on StAR promoter, primary screen, cell-based, luminescence, SF-1 (NR5A1), full-length DAX-1 | HEK293T StAR-luciferase reporter, SF-1/DAX-1 repression relief | inhibition, % at 6.8 µM | 1.1% of 370,000 active | AID 652010, 2013;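 active means inhibition above the mean over all tested compounds plus 3 SD, cut at about 3.6% in these data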;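 further: 0% = DAX-1 cells with DMSO and 100% = cells lacking DAX-1 with DMSO; higher inhibition means more luminescence from relief of DAX-1 repression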
# ssDAF12 agonist = S. stercoralis DAF-12 nuclear receptor activators, primary screen, cell-based, luminescence, HEK293, GRIP1 co-expression, lit1-tk-luc | 1% of 370,000 active | Nuclear hormone receptor DAF-12 (Strongyloides stercoralis) | HEK293 ssDAF-12/GRIP1 lit1-tk-luc reporter; % of 3 µM dafachronic acid response | activation, % at 6.8 µM;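 active means activation above the mean over all tested compounds plus 3 SD, cut at about 0.9% in these data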;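 further: 0% = DMSO-only wells and 100% = 3 µM delta7-dafachronic acid wells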
# SMARCA2 activ = SMARCA2 (BRM) function activators, primary screen, cell-based, luminescence, high throughput | MG213 cells, MMTV-luciferase reporter, dexamethasone, overnight | activation, % at 9.1 µM | 1% of 370,000 active; in the data active means activation above about 7.8%;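 further: 0% = vehicle wells and 100% = reference activator wells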
# hcDAF-12 act = H. contortus DAF-12 nuclear receptor activators, primary screen, cell-based, luminescence, HEK293, lit1-tk-luc reporter; HEK293 hcDAF-12 lit1-tk-luc reporter; 0% DMSO, 100% Δ7-dafachronic acid; activation, % at 6.8 µM; 1.4% of 370,000 active;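 active means activation above the mean of all tested compounds plus 3 SD, cut at about 5.5% in these data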;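 further: 100% = response to 3 µM Δ7-dafachronic acid high control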
# DAX1 inh-2 = DAX1 (NR0B1) inhibitors, primary screen, cell-based, HEK293, Gal4-DAX1, luciferase luminescence | HEK293 Gal4-DAX1 luciferase reporter | inhibition, % at 6.75 µM | 0.99% of 340,000 active;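 active means inhibition above the mean over all tested compounds plus 3 SD, cut at about 4.2% in these data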;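 further: 0% = DAX1-transfected cells with DMSO and 100% = empty-vector control cells with DMSO; inhibition shows as a rise in luminescence from relieved DAX1 repression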
# LXR ag = LXR agonists, Gal4 luciferase reporter, confirmation, counter-screen for hcDAF-12 agonist project, cell-based, luminescence, HEK293, H. contortus campaign | shares compounds with hcDAF-12 act | HEK293 Gal4-LXR tk-luc reporter, 24 h; normalized: DMSO 0%, positive control 100% | activation, % at 6.8 µM | 3,400 tested, under 10 active;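 active means mean percent activation of the reporter above a cutoff set as the average over tested compounds plus their standard deviation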
# Target sequence (P55055 whole entry, looked up, the tested form may be a part): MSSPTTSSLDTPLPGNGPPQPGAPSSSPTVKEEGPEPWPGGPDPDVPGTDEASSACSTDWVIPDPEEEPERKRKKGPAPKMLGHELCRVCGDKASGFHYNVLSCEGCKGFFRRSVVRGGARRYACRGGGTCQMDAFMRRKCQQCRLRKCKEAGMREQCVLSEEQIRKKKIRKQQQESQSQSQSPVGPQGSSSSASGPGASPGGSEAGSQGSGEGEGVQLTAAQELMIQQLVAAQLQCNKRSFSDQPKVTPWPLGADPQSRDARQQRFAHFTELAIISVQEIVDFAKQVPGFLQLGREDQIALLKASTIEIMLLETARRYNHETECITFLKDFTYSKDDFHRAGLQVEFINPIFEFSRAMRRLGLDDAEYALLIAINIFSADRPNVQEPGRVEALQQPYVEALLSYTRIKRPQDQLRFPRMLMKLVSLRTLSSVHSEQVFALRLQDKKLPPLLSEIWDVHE
# hcDAF12 ag = H. contortus DAF-12 receptor agonists, confirmation, cell-based, luminescence, HEK293, lit1-tk-luc, triplicate | shares compounds with hcDAF-12 act | 61% of 3,400 active | HEK293 hcDAF-12 lit1-tk-luc reporter; % of Δ7-dafachronic acid response | activation, % at 6.8 µM;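 active means mean activation across triplicate tests above the threshold derived from the earlier primary screen, cut at about 5.5% in these data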;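 further: 0% = DMSO only wells and 100% = 3 µM Δ7-dafachronic acid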
# hgDAF12 conf = H. glycines DAF-12 receptor agonists, confirmation, cell-based, luminescence, HEK293, GAL4-LBD fusion. activation, % at 6.8 µM. HEK293 GAL4-hgDAF12 luciferase reporter, agonist mode; percent of butyrate response. 80% of 3,300 active. shares compounds with hgDAF-12 ag;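 active means mean activation over triplicate wells above the hit cutoff derived from the earlier primary screen, cut at about 11% in these data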;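 further: 0% = DMSO low control and 100% = 2 mM sodium butyrate high control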
# LXR ag 2 = LXR agonists, Gal4 luciferase reporter, confirmation, counter-screen for hgDAF-12 agonist project, cell-based, luminescence, HEK293, H. glycines campaign. 3,300 tested, under 10 active. activation, % at 6.8 µM. shares compounds with hgDAF-12 ag. 24 h. AID 743051, 2013;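 active means mean activation of the triplicate above a set limit carried over from the primary screen, none filed active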
# Active calls of the source: *; . = no result given. Compounds with a hit are over-represented: about 4.8% of the library has one in this group of screens.
SMILES,hgDAF-12 ag,DAX1 inh-1,ssDAF12 agonist,SMARCA2 activ,hcDAF-12 act,DAX1 inh-2,LXR ag,hcDAF12 ag,hgDAF12 conf,LXR ag 2
Cc1ccc(Cc2c(-c3ccc(Cl)cc3)nc3ccc(Br)cn23)cc1,8,3,0,2,1,2,.,.,.,.
NC(=O)c1c(NC(=O)c2ccc(F)cc2)sc2c1CCC2,15*,2,2.0*,7,13*,2,1,12*,20*,1
C=CCn1c(C)cc(C(=O)COC(=O)c2n[nH]c(=O)c3ccccc23)c1C,8,2,-1,5,1,0,.,.,.,.
C#CCN(Cc1ccco1)C(=O)c1nnc2c3ccccc3n(S(=O)(=O)c3ccc(C)cc3)c2n1,2,-1,0,-3,1,.,.,.,.,.
CCn1c2ccccc2c2cc(C=NNC(=O)c3cc(-c4ccc(OC)cc4)n[nH]3)ccc21,0,-1,-1,4,-3,.,.,.,.,.
c1ccc(-c2ccc(-c3ccccc3)[nH]2)cc1,19*,3,0,2,6.8*,3,1,3,15*,0
CCc1ccc(C2CC(c3ccco3)=NN2S(C)(=O)=O)cc1 (configuration not stated),18*,3,1.3*,7,9.2*,2,1,8.9*,18*,1
CC(=Nc1cccc(C)c1)c1sc2ccccc2c1O,14*,2,4.0*,7.9*,15*,4,1,13*,25*,1
Cc1c[nH]c2cccc(-c3ccc(OCc4ccccc4)cc3)c12,-3,-2,0,0,1,.,.,.,.,.
C[C@@H]1C[C@H]2[C@@H](Cc3ccccc3)C(=O)N3[C@H](c4ccccc4)[C@H](C)C[C@H]3[C@@H](Cc3ccccc3)C(=O)N2[C@@H]1c1ccccc1,4,0,-2,-4,-2,.,.,.,.,.
Cc1ccc(Cc2c(-c3ccc(F)cc3)nc3c(Cl)cc(C(F)(F)F)cn23)cc1,1,0,-1,1,2,.,.,.,.,.
O=C(NC1CCCC1)c1cc(-c2ccccc2Cl)on1,14*,1,0,6,8.0*,1,1,3,16*,1
[O-][n+]1c(/C=C/c2ccccc2)ccc2ccccc21,14*,2,1.5*,5,13*,7.2*,1,8.6*,21*,1
CC1=CN2C(=N)/C(=C/c3ccco3)C(=O)N=C2S1,16*,4.0*,1.6*,6,10*,3,1,3,12*,1
Cc1c(C(=O)O/N=C(\N)c2ccccn2)cccc1[N+](=O)[O-],17*,2,3.0*,4,16*,2,1,10*,20*,1
Cc1cc(N2CCN(C(=O)OC(C)(C)C)C[C@@H]2C)ccc1N1C[C@@H](C)O[C@@H](C)C1,2,-2,-1,1,0,.,.,.,.,.
COc1cc2ccccc2cc1C(=O)Nc1ccccc1Cl,16*,3,2.2*,5,12*,4.8*,1,15*,20*,1
N#Cc1ccc(C(=O)Nc2ccc3ccccc3c2)cc1,20*,1,1,3,7.9*,-1,1,5,22*,1
O=C(/C=C(\Nc1ccc(Cl)c(Cl)c1)c1ccccc1)c1ccccc1,0,0,-1,1,2,.,.,.,.,.
COc1cccc(/C(O)=C2/C(=O)C(=O)N(CCN(C)C)C2c2ccccn2)c1 (configuration not stated),0,0,-1,0,0,1,.,.,.,.
CCn1c(SCC(=O)Nc2ccc(C(C)C)cc2)nnc1-c1ccc(C(C)(C)C)cc1,0,-1,0,-2,0,.,.,.,.,.
O=C(NC(=S)Nc1ccc(N2CCOCC2)cc1)c1ccc2c(c1)OCCO2,-2,-1,0,-5,-4,-1,.,.,.,.
Cc1cc(O)ccc1N/C=C/c1onc(C)c1[N+](=O)[O-],17*,2,0.9*,8,7.9*,1,1,6.2*,15*,1
Cc1ccccc1C(=O)N(C)[C@H]1C[C@H]2c3[nH]c4c(-c5ccc6c(c5)OCO6)cccc4c3CCN2C[C@H]1[C@H](C)O,0,0,-1,-1,-3,.,.,.,.,.
C/C(=N\NC(=O)c1nnn(-c2nonc2N)c1CN(C)c1ccccc1)c1cccnc1,13*,2,1,1,5,-1,.,.,0,0
Cc1cccc(C(=O)n2c(=S)nc3cc(C)ccn32)c1,16*,3.7*,1,3,6.6*,4.6*,1,6.6*,13*,1
CC(C)CNC(=O)OCc1cn(Cc2ccc(F)c(F)c2)nn1,0,1,0,1,-1,.,.,.,.,.
Fc1ccc(OCc2nc(-c3cccs3)no2)cc1,16*,3,0,4,3,3,.,.,12*,0
